# Data reported in PubChem BioAssay AID1671194 (National Center for Advancing Translational Sciences (NCATS), 2021).
# Screen size: about 140,000 compounds; about 240 (0.17%) were called active. Inconclusive results (about 9%) are left out. The entries come from a sample that favours actives as a whole. Values without a mark were called inactive. Calls come from the whole dose curve; as a rule, active = well fitted inhibition curve with a large enough effect; inconclusive = small, poorly fitted or top-dose-only effect; inactive = no such curve, though single readings can be large or run the other way.
# Experiment: Primary qHTS assay for inhibitors of alpha-synuclein gene (SNCA) expression; note: nearly all actives have a fitted effect of over 45% in size
# Details: HEK-293 SNCA-luciferase knock-in, luminescence, 24 h; series mostly up to 57.2 µM; activity change, negative = inhibition: at the top concentration
# Source text: Assay Submitter (PI): Daniel R. Scoles Ph.D.
# Department of Neurology, University of Utah, Salt Lake City, Utah
# Accumulation of alpha-synuclein is a main underlying pathological feature of Parkinson's disease (PD) and alpha-synucleinopathies, for which lowering expression of the alpha-synuclein gene (SNCA) is a potential therapeutic avenue. Using a cell-based luciferase reporter of SNCA expression we performed a quantitative high throughput screen (qHTS) of 155,885 compounds in dose response. The screening assay was generated using genome editing to insert the luciferase gene downstream and in frame of the SNCA gene in HEK-293 cells (1). A viability counterscreen using GF-AFC was used to eliminate cytotoxic and false positive compounds. After in silico analysis (clustering, removal of frequent hitter nuisance chemotypes), inhibitor compounds from the primary screen were selected for follow up and re-tested at 11-doses in the SNCA-luc cells (luciferase and GF-AFC confirmation), and in CMV-luc expressing cell line to flag general transcriptional repressors.
# Described herein are the results of the primary screen for SNCA inhibitors; decrease in luciferase signal (inhibition of the SNCA gene expression) is the desired output for this assay.
# 1. Dansithong, W., Paul, S., Scoles, D. R., Pulst, S. M., and Huynh, D. P. (2015) Generation of SNCA Cell Models Using Zinc Finger Nuclease (ZFN) Technology for Efficient High-Throughput Drug Screening. PLoS ONE 10, e0136930.
# SEQUENCE No. (e.g., 1, 2, 3, etc.); […] (e.g., Cells, Incubation, Reagent, etc.); VALUE; DESCRIPTION
# 1; Cells; 4 uL; Dispense 1500 HEK-293-SNCA-luc cells/well into Greiner 1536-well white / solid bottom tissue culture treated plate. The plate was covered with metal lids with gas-exchange holes.
# 2; Incubate; 24 hours; Incubate at 37C, 5% CO2, 95% RH.
# 3; Compounds; 23 nL; Compounds and controls were transferred via a Kalypsys Pin Tool (Wako USA) equipped with a 1536-slotted pin array. The plate was covered with metal lids with gas-exchange holes.
# 4; Incubate; 24 hours; Incubate at 37C, 5% CO2, 95% RH.
# 5; Dispense; 1 uL; Dispense Gly-Phe-7-amino-4-trifluoromethylcoumarin (GF-AFC, prepared at 125 uM in PBS) was added. The plate was covered with metal lids with gas-exchange holes.
# 6; Incubate; 30 min; Incubate at 37C, 5% CO2.
# 7; Detector; Fluorescence; Measure fluorescence with ViewLux microplate reader (PerkinElmer) equipped with 405/10 excitation and 540/25 emission filters.
# 8; Dispense; 3 uL; Dispense ONE-Glo ([…]) lucifase detection reagent was added to each well. Plates were covered with metal lids with gas-exchange holes.
# 9; Incubate; 15 min; Incubate at room temperature.
# 10; Detector; Luminescence; Measure luminescence with ViewLux microplate reader (PerkinElmer) equipped with clear filters.
# NOTES (numbers refer to sequence above)
# 1; HEK-293-SNCA-luc were cultured and suspended in phenol-red free DMEM (4.5 g/L glucose, 25 mM HEPES, cat #21063 (Thermo)).
# 3; Compounds were added to the assay plate in an 11-point intra plate dose response, 1:3 titration in DMSO with a final concentration range of […]. Vehicle-only plates, with DMSO being pin-transferred to every well, were inserted at the beginning of screening runs to confirm expected assay performance. Activity was normalized to wells containing medium only (-100% activity, full inhibition) and SNCA-luc cells treated with DMSO vehicle control (0% activity), contained on the same plate as test samples.
# 10; Signals were analyzed, and dose-response curves were fit using the Hill equation. Compounds in curve classes -1.1, -1.2, -2.1, -2.2 in the SNCA-luc assay were considered active. Compounds were eliminated from further consideration if also active (curve class -1.1, -1.2, -1.3, -1.4, -2.1, -2.2, -2.3, -2.4) in the GF-AFC cytotoxicity assay.
# Potency is the fitted concentration of half-maximal effect.
Compound,"activity change, negative = inhibition",Potency
Cc1cccc(CN2CCC3(Cc4ccccc4CNC3=O)C2)c1 (stereo not drawn),3.06%,–
Cc1cccc(OCCc2noc(C3CCCN(Cc4ccccc4C#N)C3)n2)c1 (stereo not drawn),45.5%,–
O=C1NCCCCCN(C(=O)Cc2ccccc2)[C@@H]2C[C@@H](C(=O)N3CCc4ccccc4C3)C[C@H]12,-16.4%,–
Cc1ccccc1C(=O)N1CCC2(CC1)CCN(Cc1cccs1)c1ccccc1O2,20%,–
Cc1ccc(CN2CCC(Oc3cnc4c(ccn4CCN[S+](C)(=O)[O-])c3)CC2)c(F)c1,-5.54%,–
CC1=C[C@@H](CN2CCCC2)[C@H](C(C)C)C[C@H]1Cc1nnc(-c2ccc([N+](=O)[O-])cc2)o1,-27.7% [at 87.6 µM],–
CCOc1cc(C)c(CN2C[C@@H](CN(C)C)C[C@H](CO)C2)cc1C(C)C,-24.3%,–
Oc1ccccc1CN1CCOC[C@H]1c1ncc(-c2ccc(C(F)(F)F)cc2)[nH]1,-16.2% [at 87.6 µM],–
C[C@H](C(=O)N1Cc2ccccc2CC2(CCN(Cc3ccncc3)CC2)C1)c1ccccc1,12.6%,–
CCN(CC)Cc1ccc2c(c1)CN(C(=O)Cc1c[nH]c3ccccc13)CCO2,1.62%,–
CCC(=O)N1CCC2(CC1)OCC(C(=O)NCc1ccccc1)N2C(=O)c1ccc(C)cc1 (stereo not drawn),5.47%,–
O=C(CSc1nccn1-c1ccc(F)cc1)Nc1cccc2ccccc12,-16.9%,–
O=C(NCCc1ccccc1)c1ccc2nnc(C3CCCC3)n2c1,29.4% [at 87.6 µM],–
COc1cccc(C(=O)N2CCCC(C(=O)N3CCC(c4nc5ccncc5[nH]4)C3)C2)c1 (stereo not drawn),-0.429%,–
Cc1ccccc1CN1Cc2nc(NCc3ccncc3)ccc2OCC1=O,-14% [at 87.6 µM],–
O=C(C1CCC1)N1CCC(O)(c2csc(CN3CCc4ccccc4C3)n2)CC1,-14.5% [at 87.6 µM],–
COc1ccc(CN2CCN(c3ccccc3)CC2C)c(OC)c1OC (stereo not drawn),-13.8%,–
COCCN1C[C@H]2CN(C)c3ccccc3[C@@H]2N(C(=O)CC2CCCC2)CCC1=O,-13.7% [at 25.6 µM],–
Cc1ccc(OCCn2c(CNc3ccccc3C)nc3ccccc32)cc1,41.7%,–
CCS(=O)(=O)NCC1(COc2ccc(C(F)(F)F)cn2)C[C@@H](O)[C@@H](O)C1 (stereo partly drawn),4.56% [at 87.6 µM],–

Compound,"activity change, negative = inhibition",Potency
O=C([C@@H]1C[C@H](c2ccc(F)cc2)N([S+](=O)([O-])C2CC2)C1)N1CCN(c2ccccn2)CC1,54.6%,–
COc1ccccc1-c1cc(C(=O)NCCSC)nn2cccc12,7.11%,–
Cc1ccc(-c2ccccc2CN2CCN(C(=O)NC(C)C)CC2)cc1Cl,25.7%,–
N#Cc1cccc(-c2c(C(=O)NCCc3ccccc3)nc3sccn23)c1,21.4%,–
CC(C)CN(CC1CN(C(=O)Cc2cccs2)CCO1)C(=O)c1cccc2ccccc12 (stereo not drawn),10%,–
CCN(CC)CCNC(=O)C1N(C(C)C)C(=O)C12CCCC2 (stereo not drawn),5.62%,–
O=C(NCc1ccccc1)C1CCN(c2nccc(Nc3ccccc3Cl)n2)CC1,15.5%,–
O=C(COc1ccc(F)cc1)NC1CCc2n[nH]c(=O)n2CC1 (stereo not drawn),-1.66%,–
CCCCn1c(=O)c(C(=O)N2CCN(C(=O)c3ccccc3)CC2)nc2cccnc21,-2.39%,–
Cc1ccc(C(=O)N2CCC3(CC2)NC(=O)N(Cc2ccc(F)cc2)C3=O)cc1,7.66%,–
CN1C[C@H](O)C[C@H]1c1nnc2n1CCN(C(=O)c1cc3ccccc3[nH]1)CC2,5.47%,–
O=C1CO[C@H]2CN(C3CCC3)C[C@H]2N1Cc1ccc(OC(F)(F)F)cc1,-24.4% [at 87.6 µM],–
O=C1NCCc2[nH]c(-c3ccncc3)cc21,–,3.41 µM (active)
CCOc1cccc(CN2CCC(Oc3ccc(-c4noc(C5CC5)n4)cc3)C2)c1 (stereo not drawn),-28.9%,–
CN(C)CCc1c[nH]c2ccc(Cn3cncn3)cc12,–,2.71 µM (active)
COc1ccc(CN2CC(Oc3ccc(OC)cc3)C2)cc1,-5.4% [at 87.6 µM],–
CCOC(=O)C1(Cc2ccc(F)cc2F)CCCN(Cc2cccc(OC)c2O)C1 (stereo not drawn),-6.47%,–
CNC(=O)C1CCCCN1Cc1ccc(-c2cccs2)cc1 (stereo not drawn),11.2% [at 87.6 µM],–
CCOc1ccccc1C(=O)Nc1ccc2c(c1)N(C)C(=O)c1ccccc1S2,23.5%,–
CC(=O)N1CCN(C(=O)C2CCCN2Cc2ccc(-c3cc(C)cc(C)c3)cc2)CC1 (stereo not drawn),22.3%,–

Compound,"activity change, negative = inhibition",Potency
COCC(=O)N1CCCC(C(=O)N2CCC3(CC2)CC(=O)Nc2ccccc2O3)C1 (stereo not drawn),-9.94%,–
CC[C@H]1CN(C(=O)c2ccc(F)cc2)CC[C@H]1CC(=O)N[C@@H](CO)CC(C)C,2.09% [at 87.6 µM],–
CCOc1ccc(N(CC)C(=O)C2CCN(S(=O)(=O)c3cccc4nonc34)CC2)cc1,55.9%,–
COc1cccc(CNC(=O)N2CCCC3(C2)Nc2cccnc2NC3=NC2CCCC2)c1 (stereo not drawn),-21.6%,–
O=C(CCn1ccn2nc3c(c2c1=O)CCCC3)Nc1ccc(Cl)c(C(F)(F)F)c1,3.6%,–
CN1CCN(C[C@@H]2CN(C(=O)CCc3c[nH]c4ccccc34)C[C@@H]2CO)CC1,1.82%,–
CCN1C(=O)C2CC3(CCN(C(=O)c4nccn4C)CC3)CN2C1=O (stereo not drawn),-0.179%,–
COc1ccc(NC(=O)[C@@H]2C[C@@H](c3ccc(F)cc3)N(CCOc3ccccc3)C2)cn1,-25.5% [at 87.6 µM],–
COc1ccc(NC(=O)c2c(C)oc3ccn(Cc4ccc(F)cc4)c(=O)c23)c(OC)c1,1.86%,–
CCn1cc2nc(SCc3ccccc3Cl)n(CCc3ccccc3)c(=O)c2n1,–,14.1 µM (active)
COc1cccc(-c2ccc(C(=O)N3CCC(C(=O)NCc4cccs4)CC3)cc2)c1,118%,–
O=C(Cc1ccccn1)N1CCC(C(=O)N2CCC(N3CCCC3=O)CC2)CC1,23%,–
CCCn1c(NCc2ccccc2F)nc2ccccc21,74.8%,–
N#Cc1ccc(CN2CCN(c3nccc(Cl)n3)C(=O)C2)cc1,-0.594% [at 87.6 µM],–
COc1ccc(Cl)cc1NC(=O)N1CCCC(Cn2cnc3cccnc32)C1 (stereo not drawn),-23.7%,–
CNC(=O)[C@H]1C[C@H](Oc2ccccc2)CN1C(=O)CCn1nc(C)cc1C,33.4%,–
O=S(=O)(c1cccc(F)c1)N1CC[C@@H]2COCCN(Cc3cccnc3)[C@@H]2C1,16.8%,–
O=C1NC2(CCCN([S+](=O)([O-])c3ccccc3)C2)COc2ccccc21 (stereo not drawn),-3.78%,–
